Source: publication PMC7862700, “An all-to-all approach to the identification of sequence-specific readers for epigenetic DNA modifications on cytosine”

Experiments:
Test in all cases: DAPPL (digital affinity profiling via proximity ligation, sequencing); 10 mM Tris-HCl pH 7.5, 50 mM NaCl, 1 mM DTT, 4% glycerol, room temperature, 30 min; GST-TFs on glutathione beads, 16-mer random dsDNA library, 0.1% formaldehyde crosslink after washing; high values mean tight binding
FEV = molecular target: T1, FEV (Homo sapiens, UniProt Q99581 1-238); conditions: protein: recombinant; tags: N-terminal GST; dsDNA, one strand shown
T1 sequence: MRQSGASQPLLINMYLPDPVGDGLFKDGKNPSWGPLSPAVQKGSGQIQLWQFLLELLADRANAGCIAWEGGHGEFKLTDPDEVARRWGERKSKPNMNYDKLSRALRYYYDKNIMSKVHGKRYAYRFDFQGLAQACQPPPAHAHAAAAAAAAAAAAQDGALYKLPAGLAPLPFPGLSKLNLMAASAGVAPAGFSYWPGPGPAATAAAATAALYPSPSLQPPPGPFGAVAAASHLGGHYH
Procedure, shortened: (§1)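 The binding signal reported is, for every hexamer, its read frequency for a factor over its read frequency for the tag-only sample. Reads came from pools of yeast-expressed, GST-fused human transcription factors on glutathione beads, barcoded with DNA and mixed with that sample, which were incubated with 200 nmole of a random double-stranded 16-mer DNA library in Tris/NaCl/DTT/glycerol buffer at room temperature for 30 min. After washing, the pools were crosslinked with 0.1% formaldehyde, proximity-ligated with BsaI/T4 ligase for 1 h at 37 °C, PCR-amplified and sequenced on an Illumina NextSeq500.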

ETV5 = ETV5 (Homo sapiens, UniProt P41161 1-510); conditions: protein: recombinant; tags: N-terminal GST; dsDNA, one strand shown
Chain of ETV5 (P41161 whole entry): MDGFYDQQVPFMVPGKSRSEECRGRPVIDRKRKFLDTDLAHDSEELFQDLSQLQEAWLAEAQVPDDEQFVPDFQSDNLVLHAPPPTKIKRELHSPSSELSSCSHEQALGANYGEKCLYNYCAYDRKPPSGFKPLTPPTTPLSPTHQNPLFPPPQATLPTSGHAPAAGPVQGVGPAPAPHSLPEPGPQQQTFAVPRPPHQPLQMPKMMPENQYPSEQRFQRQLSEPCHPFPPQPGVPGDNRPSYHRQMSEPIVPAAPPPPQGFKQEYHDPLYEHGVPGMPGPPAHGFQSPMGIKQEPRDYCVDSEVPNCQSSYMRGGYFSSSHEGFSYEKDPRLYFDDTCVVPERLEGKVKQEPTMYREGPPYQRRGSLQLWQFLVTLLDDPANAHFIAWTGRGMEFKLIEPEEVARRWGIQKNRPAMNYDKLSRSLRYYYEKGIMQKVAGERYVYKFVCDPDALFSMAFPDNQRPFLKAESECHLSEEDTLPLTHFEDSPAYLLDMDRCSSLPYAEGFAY
Procedure, shortened: as §1

HSF1 = HSF1 (Homo sapiens, UniProt Q00613 1-529); conditions: protein: recombinant; tags: N-terminal GST; chain copies: 3; dsDNA, one strand shown
Chain of HSF1 (Q00613 whole entry): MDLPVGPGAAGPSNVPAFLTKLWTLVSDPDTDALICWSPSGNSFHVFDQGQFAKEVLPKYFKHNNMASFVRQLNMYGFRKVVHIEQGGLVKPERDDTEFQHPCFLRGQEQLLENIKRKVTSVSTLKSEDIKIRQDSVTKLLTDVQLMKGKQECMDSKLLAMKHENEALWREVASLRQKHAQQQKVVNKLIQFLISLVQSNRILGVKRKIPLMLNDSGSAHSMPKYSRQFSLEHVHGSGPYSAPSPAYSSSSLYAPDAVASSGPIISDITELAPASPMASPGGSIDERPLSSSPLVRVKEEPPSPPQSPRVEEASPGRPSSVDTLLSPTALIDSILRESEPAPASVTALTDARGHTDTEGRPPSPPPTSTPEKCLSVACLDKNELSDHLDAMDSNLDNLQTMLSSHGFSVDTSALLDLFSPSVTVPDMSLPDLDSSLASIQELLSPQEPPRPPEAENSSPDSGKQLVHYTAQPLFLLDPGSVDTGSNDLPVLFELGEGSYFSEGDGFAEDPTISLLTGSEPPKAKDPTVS
Procedure, shortened: as §1

SPIC = molecular target: T2, SPIC (Homo sapiens, UniProt Q8N5J4 1-248); conditions: protein: recombinant; tags: N-terminal GST; dsDNA, one strand shown
T2 sequence: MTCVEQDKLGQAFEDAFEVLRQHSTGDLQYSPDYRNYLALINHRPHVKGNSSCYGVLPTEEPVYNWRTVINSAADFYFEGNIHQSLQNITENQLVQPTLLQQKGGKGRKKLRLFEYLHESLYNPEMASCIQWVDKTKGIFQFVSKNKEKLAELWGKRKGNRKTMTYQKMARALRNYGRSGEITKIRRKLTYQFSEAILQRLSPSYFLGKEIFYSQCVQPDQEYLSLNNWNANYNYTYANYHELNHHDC
Procedure, shortened: as §1

ELF4 = ELF4 (Homo sapiens, UniProt Q99607 1-663); conditions: protein: recombinant; tags: N-terminal GST; dsDNA, one strand shown
Chain of ELF4 (Q99607 whole entry): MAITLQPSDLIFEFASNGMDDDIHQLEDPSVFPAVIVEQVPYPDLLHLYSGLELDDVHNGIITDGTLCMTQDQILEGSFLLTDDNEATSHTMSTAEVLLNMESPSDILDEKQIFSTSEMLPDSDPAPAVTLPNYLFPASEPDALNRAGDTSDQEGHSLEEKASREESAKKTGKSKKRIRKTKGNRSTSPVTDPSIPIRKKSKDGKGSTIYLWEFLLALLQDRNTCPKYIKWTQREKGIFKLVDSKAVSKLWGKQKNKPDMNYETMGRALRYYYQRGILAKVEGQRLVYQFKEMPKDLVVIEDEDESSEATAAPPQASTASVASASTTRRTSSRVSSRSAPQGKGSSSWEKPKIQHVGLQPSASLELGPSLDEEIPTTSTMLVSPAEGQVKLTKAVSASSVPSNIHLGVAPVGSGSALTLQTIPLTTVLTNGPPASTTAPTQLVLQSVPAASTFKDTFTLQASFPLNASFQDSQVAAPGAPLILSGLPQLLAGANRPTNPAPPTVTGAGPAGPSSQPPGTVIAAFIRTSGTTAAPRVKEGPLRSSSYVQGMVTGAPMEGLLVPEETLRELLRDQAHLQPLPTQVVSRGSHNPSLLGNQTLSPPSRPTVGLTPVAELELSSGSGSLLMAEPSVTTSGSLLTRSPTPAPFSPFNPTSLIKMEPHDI
Procedure, shortened: as §1

ELK4 = molecular target: T3, ELK4 (Homo sapiens, UniProt P28324-2 1-405); conditions: protein: recombinant; tags: N-terminal GST; dsDNA, one strand shown
T3 sequence: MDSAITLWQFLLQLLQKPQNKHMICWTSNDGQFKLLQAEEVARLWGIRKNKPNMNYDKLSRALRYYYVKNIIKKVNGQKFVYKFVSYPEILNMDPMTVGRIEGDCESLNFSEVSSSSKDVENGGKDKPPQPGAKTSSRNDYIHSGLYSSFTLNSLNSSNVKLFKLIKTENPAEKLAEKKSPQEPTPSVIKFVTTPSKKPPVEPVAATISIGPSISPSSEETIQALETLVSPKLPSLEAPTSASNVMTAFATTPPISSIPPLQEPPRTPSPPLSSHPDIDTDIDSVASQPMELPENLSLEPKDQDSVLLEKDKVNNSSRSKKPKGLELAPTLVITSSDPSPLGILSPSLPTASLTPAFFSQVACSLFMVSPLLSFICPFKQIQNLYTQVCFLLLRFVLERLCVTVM
Procedure, shortened: as §1

ETV2 = molecular target: T4, ETV2 (Homo sapiens, UniProt O00321 1-342); conditions: protein: recombinant; tags: N-terminal GST; dsDNA, one strand shown
T4 sequence: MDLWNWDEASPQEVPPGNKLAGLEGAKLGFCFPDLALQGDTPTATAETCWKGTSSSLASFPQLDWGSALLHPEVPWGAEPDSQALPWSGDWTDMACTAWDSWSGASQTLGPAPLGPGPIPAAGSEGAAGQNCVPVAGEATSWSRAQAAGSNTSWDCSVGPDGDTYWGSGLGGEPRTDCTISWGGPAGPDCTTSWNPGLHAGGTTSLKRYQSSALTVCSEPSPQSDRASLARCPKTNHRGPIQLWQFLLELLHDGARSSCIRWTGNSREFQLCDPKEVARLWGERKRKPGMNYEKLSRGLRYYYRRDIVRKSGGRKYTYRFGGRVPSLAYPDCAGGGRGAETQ
Procedure, shortened: as §1

ELF3 = molecular target: T5, ELF3 (Homo sapiens, UniProt P78545 1-371); conditions: protein: recombinant; tags: N-terminal GST; dsDNA, one strand shown
T5 sequence: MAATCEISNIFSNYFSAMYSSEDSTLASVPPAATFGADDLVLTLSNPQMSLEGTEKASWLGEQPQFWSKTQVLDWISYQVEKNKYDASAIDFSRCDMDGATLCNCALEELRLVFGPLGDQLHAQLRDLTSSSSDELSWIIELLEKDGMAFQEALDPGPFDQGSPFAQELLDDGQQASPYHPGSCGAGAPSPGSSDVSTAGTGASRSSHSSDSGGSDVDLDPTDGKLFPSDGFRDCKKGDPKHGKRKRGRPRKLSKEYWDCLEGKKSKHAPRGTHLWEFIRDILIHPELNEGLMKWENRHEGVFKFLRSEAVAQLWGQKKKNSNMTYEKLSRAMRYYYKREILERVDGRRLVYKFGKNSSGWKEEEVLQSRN
Procedure, shortened: as §1

CRX = CRX (Homo sapiens, UniProt O43186 1-299); conditions: protein: recombinant; tags: N-terminal GST; dsDNA, one strand shown
Chain of CRX (O43186 whole entry): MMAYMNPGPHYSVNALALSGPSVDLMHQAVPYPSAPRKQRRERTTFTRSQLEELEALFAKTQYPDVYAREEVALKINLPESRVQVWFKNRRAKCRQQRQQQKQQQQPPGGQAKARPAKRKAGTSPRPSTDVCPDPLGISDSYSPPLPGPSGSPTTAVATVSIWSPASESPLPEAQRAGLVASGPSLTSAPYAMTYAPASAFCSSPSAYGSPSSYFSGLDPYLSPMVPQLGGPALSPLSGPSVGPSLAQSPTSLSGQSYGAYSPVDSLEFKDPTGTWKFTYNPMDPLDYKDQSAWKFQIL
Procedure, shortened: as §1

ETV1 = ETV1 (Homo sapiens, UniProt P50549 1-477); conditions: protein: recombinant; tags: N-terminal GST; dsDNA, one strand shown
Chain of ETV1 (P50549 whole entry): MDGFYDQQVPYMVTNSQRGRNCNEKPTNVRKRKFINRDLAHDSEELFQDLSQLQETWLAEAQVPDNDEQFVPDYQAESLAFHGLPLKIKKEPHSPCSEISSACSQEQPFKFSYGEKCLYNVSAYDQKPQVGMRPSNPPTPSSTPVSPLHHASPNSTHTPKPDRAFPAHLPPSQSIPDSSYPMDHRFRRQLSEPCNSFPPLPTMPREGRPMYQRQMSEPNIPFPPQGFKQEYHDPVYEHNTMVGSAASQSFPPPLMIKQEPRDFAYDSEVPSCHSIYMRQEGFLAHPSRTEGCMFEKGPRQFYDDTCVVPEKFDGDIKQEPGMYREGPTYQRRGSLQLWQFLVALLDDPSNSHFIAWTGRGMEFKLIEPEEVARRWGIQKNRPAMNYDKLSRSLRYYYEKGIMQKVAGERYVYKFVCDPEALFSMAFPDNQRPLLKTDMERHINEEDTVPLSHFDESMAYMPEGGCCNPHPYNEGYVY
Procedure, shortened: as §1

ERF = molecular target: T6, ERF (Homo sapiens, UniProt P50548 1-548); conditions: protein: recombinant; tags: N-terminal GST; dsDNA, one strand shown
T6 sequence: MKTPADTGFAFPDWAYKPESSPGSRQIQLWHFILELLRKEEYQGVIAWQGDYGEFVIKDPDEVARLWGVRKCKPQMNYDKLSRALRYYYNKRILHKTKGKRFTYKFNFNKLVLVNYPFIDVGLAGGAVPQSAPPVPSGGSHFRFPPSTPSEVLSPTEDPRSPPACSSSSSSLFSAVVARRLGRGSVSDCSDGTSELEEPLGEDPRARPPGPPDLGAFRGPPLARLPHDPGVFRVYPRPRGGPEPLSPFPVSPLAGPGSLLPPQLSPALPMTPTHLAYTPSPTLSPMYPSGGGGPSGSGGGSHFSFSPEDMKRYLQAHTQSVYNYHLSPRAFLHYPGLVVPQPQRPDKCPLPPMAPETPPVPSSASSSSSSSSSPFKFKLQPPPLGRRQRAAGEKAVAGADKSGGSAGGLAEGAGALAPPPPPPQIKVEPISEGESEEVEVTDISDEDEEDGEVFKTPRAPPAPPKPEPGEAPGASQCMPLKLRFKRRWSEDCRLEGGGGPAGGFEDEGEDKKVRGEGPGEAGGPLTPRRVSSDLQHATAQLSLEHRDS
Procedure, shortened: as §1

ETV3L = molecular target: T7, ETV3L (Homo sapiens, UniProt Q6ZN32 1-361); conditions: protein: recombinant; tags: N-terminal GST; dsDNA, one strand shown
T7 sequence: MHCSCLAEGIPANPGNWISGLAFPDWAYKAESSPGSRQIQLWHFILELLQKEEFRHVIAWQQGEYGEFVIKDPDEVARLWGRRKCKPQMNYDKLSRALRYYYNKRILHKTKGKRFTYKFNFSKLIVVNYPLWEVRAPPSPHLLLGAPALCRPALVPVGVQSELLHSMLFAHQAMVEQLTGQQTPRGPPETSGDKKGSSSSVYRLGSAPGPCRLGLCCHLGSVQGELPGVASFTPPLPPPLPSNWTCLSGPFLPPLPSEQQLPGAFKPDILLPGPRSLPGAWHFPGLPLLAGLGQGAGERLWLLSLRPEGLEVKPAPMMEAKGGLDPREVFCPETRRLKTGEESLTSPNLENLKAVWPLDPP
Procedure, shortened: as §1

ETS2 = molecular target: T8, ETS2 (Homo sapiens, UniProt P15036 1-469); conditions: protein: recombinant; tags: N-terminal GST; dsDNA, one strand shown
T8 sequence: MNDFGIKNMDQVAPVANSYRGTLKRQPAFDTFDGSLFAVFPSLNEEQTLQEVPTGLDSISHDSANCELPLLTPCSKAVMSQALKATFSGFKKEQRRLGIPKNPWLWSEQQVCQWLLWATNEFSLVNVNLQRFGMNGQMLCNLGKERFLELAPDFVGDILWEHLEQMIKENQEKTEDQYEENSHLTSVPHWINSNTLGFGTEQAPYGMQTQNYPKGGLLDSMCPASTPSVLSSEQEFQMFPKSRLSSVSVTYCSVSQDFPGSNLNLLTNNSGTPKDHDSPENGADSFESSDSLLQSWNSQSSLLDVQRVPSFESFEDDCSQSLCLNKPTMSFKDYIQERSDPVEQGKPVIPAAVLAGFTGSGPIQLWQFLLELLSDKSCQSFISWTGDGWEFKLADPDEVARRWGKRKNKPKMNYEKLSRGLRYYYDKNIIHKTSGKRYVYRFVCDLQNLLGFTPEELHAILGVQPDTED
Procedure, shortened: as §1

SPDEF = molecular target: T9, SPDEF (Homo sapiens, UniProt O95238 1-335); conditions: protein: recombinant; tags: N-terminal GST; dsDNA, one strand shown
T9 sequence: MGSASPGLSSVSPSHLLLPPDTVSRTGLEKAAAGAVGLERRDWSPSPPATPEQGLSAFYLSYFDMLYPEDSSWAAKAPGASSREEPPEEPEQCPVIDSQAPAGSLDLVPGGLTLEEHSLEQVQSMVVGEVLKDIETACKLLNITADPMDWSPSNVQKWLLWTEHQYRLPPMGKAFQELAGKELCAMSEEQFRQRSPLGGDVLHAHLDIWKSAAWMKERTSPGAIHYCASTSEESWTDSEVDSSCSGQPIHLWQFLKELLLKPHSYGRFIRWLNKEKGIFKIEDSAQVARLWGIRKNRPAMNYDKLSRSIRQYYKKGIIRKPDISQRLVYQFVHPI
Procedure, shortened: as §1

ETV7 = molecular target: T10, ETV7 (Homo sapiens, UniProt Q9Y603 1-341); conditions: protein: recombinant; tags: N-terminal GST; dsDNA, one strand shown
T10 sequence: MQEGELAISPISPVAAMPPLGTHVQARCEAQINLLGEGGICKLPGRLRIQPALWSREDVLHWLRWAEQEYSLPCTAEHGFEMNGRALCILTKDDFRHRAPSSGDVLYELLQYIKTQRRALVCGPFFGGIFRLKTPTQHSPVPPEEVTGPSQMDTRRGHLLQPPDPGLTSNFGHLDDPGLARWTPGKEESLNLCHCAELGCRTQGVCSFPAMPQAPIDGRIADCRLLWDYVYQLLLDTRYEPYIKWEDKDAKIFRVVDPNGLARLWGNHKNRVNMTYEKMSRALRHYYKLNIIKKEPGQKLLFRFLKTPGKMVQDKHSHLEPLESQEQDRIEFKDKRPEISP
Procedure, shortened: as §1

ELF5 = molecular target: T11, ELF5 (Homo sapiens, UniProt Q9UKW6-2 1-255); conditions: protein: recombinant; tags: N-terminal GST; dsDNA, one strand shown
T11 sequence: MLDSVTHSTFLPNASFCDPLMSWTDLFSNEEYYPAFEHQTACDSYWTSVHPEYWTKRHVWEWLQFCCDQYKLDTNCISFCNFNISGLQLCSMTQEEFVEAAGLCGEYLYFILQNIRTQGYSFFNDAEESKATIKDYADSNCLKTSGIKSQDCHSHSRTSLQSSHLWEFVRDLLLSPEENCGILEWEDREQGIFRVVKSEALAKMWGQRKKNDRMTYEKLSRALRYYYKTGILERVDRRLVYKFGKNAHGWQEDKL
Procedure, shortened: as §1

ETV3 = molecular target: T12, ETV3 (Homo sapiens, UniProt P41162-2 1-143); conditions: protein: recombinant; tags: N-terminal GST; dsDNA, one strand shown
T12 sequence: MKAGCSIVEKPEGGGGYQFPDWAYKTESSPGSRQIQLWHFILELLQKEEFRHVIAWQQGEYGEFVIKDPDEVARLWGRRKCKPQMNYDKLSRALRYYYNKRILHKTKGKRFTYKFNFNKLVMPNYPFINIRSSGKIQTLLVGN
Procedure, shortened: as §1

ETV6 = ETV6 (Homo sapiens, UniProt P41212 1-452); conditions: protein: recombinant; tags: N-terminal GST; dsDNA, one strand shown
Chain of ETV6 (P41212 whole entry): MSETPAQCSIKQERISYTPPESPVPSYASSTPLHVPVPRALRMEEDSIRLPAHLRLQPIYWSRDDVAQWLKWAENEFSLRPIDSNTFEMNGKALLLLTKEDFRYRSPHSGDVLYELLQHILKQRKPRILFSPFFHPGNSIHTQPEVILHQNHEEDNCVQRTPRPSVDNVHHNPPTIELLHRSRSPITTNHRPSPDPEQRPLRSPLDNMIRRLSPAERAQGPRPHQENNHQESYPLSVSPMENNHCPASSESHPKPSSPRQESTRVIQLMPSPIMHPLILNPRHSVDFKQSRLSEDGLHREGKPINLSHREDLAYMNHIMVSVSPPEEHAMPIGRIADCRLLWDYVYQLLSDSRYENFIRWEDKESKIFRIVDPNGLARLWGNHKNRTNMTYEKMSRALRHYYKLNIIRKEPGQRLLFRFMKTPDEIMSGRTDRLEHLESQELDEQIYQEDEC
Procedure, shortened: as §1

GCGATG
binding signal (FEV): 1.22 fold enrichment (6-mer frequency, TF over GST control)
binding signal (ETV5): 1.25 fold enrichment (6-mer frequency, TF over GST control)
binding signal (HSF1): 1.08 fold enrichment (6-mer frequency, TF over GST control)
binding signal (SPIC): 1.07 fold enrichment (6-mer frequency, TF over GST control)
binding signal (ELF4): 1.21 fold enrichment (6-mer frequency, TF over GST control)
binding signal (ELK4): 1.2 fold enrichment (6-mer frequency, TF over GST control)
binding signal (ETV2): 1.25 fold enrichment (6-mer frequency, TF over GST control)
binding signal (ELF3): 1.26 fold enrichment (6-mer frequency, TF over GST control)
binding signal (CRX): 1.03 fold enrichment (6-mer frequency, TF over GST control)
binding signal (ETV1): 1.15 fold enrichment (6-mer frequency, TF over GST control)
binding signal (ERF): 1.38 fold enrichment (6-mer frequency, TF over GST control)
binding signal (ETV3L): 1.26 fold enrichment (6-mer frequency, TF over GST control)
binding signal (ETS2): 1.35 fold enrichment (6-mer frequency, TF over GST control)
binding signal (SPDEF): 1.29 fold enrichment (6-mer frequency, TF over GST control)
binding signal (ETV7): 1.31 fold enrichment (6-mer frequency, TF over GST control)
binding signal (ELF5): 1.17 fold enrichment (6-mer frequency, TF over GST control)
binding signal (ETV3): 1.28 fold enrichment (6-mer frequency, TF over GST control)
binding signal (ETV6): 1.18 fold enrichment (6-mer frequency, TF over GST control)
